We go through 20 molecules from PubChem BioAssay (NCATS).

One assay concerns PA-1. The assay can be described thus: Primary qHTS to identify gynecologic anti-cancer compounds using libraries of approved drugs and bioactive compounds (AID 1345084). Further: on the % scale 0 is the no-effect control and ±100 the full control effect; nearly all actives have a fitted effect of over 55% in size. Conditions: Gynecologic cancer cell panel viability, ATPlite luminescence, 48 h; series mostly up to 57.5 µM. The essentials:
(§1)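 Cytotoxicity screen measuring ATP content by luciferase luminescence. Each compound is applied at five concentrations for 48 h at 37 C with 5% CO2.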

A further assay concerns SKOV3. The description is as above. Conditions: Gynecologic cancer cell panel viability, ATPlite luminescence, 48 h; series mostly up to 57.5 µM. The essentials: as §1
On the technique in general: In ATP-based viability assays light output follows the ATP content of the culture.

In a further assay the test system is Tov-21-G. The assay is described as above. The following applies: Gynecologic cancer cell panel viability, ATPlite luminescence, 48 h; series mostly up to 57.5 µM. The essentials: as §1
Another assay concerns Tov112D. Described as above. The following applies: Gynecologic cancer cell panel viability, ATPlite luminescence, 48 h; series mostly up to 57.5 µM. The essentials: as §1
Assay [1] can be described thus: Drug repurposing screens with cells derived from glioblastoma tumor samples (AID 1345199). Further: nearly all actives have a fitted effect of over 40% in size. Further: potency means the concentration at half of the fitted maximal effect. On activity, negative = cell killing: on the % scale 0 is the no-effect control and ±100 the full control effect. The following applies: GBM patient neurospheres viability, ATP luminescence, 48 h. The essentials: (§2)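 Four patient lines of CD133+ GBM neurospheres were screened at several concentrations; hits were retested in those lines plus three slower-growing GBM lines, using 48-hour treatment and ATP-based viability.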

A further assay concerns astro. The assay is described as above. The following applies: viability, ATP luminescence, 48 h; series mostly up to 45.9 µM. The essentials: as §2
In assay [2] the target is Nuclear receptor subfamily 1 group I member 2 (Rattus norvegicus) (UniProt Q9R1A7). The assay can be described thus: qHTS assay for small molecule activators of the rat pregnane X receptor (rPXR) signaling pathway (AID 651751; call rule not given here; further: 0% is about no effect). The following applies: rPXR reporter cells, luciferase (One-Glo), 24 h. Background: qHTS replaces the single test concentration by a dilution series.
Chain of Nuclear receptor subfamily 1 group I member 2 (Rattus norvegicus) (Q9R1A7 whole entry, looked up): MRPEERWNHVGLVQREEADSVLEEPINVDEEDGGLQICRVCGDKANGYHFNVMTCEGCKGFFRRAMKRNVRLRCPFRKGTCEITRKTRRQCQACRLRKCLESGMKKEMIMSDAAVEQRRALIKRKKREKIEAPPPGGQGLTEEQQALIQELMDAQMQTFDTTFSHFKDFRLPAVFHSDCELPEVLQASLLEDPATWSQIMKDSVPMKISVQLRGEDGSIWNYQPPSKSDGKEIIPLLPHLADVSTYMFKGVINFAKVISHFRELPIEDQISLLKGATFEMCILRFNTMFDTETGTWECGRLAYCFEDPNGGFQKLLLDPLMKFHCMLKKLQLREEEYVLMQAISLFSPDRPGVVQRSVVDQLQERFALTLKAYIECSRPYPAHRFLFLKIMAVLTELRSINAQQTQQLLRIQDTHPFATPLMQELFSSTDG

Assay [3] in a line: qHTS assay for small molecule activators of the human pregnane X receptor (PXR) signaling pathway (AID 720659; call rule not given here; further: 0% is about no effect).
Where [4] appears, read: at 45.9 µM (top of the series), tumour line B.
Setting [5] is: at 45.9 µM (top of the series), tumour line D.
[6] abbreviates: at 46.1 µM (top of the series), tumour line C.
The mark [7] stands for this setting: at 46 µM (top of the series), tumour line A.

Each structure is given as a SMILES string. “And” between values parts separate entries of the source, which are not always exact repeats. Equal entries are not always repeated. Values without a mark were called inactive. Inconclusive results are not listed. More than one record can exist for a structure, and the calls need not agree. The source made the active and inactive calls. Unless noted, the call rests on the fitted dose curve; in most records, active means well fitted curve in the direction sought with a large enough effect; inconclusive means small, poorly fitted or top-dose-only effect, or another doubt; inactive means no such curve, though single readings can be large; an effect the other way counts as inactive or inconclusive.

With `CCOC(=O)Cn1cccc1-c1nc(-c2ccc(OC)cc2)c(-c2ccc(OC)cc2)s1`, the Potency entry in the assay on PA-1, in the assay with SKOV3, in the assay on Tov-21-G, in the assay on Tov112D and with astro was “inactive” throughout. Further, the activity, negative = cell killing in assay [1] (setting [4]) was -12.2%; in assay [1] (setting [5]) it was -21.7%; in assay [1] (setting [6]), -5.22%. Further, the Potency in assay [1] (tumour line A) is 6.31 µM (active).

Regarding `O=C1CC[C@H](C(=O)N2CCCCC2)N1`, the Potency result with PA-1, in the assay on SKOV3, with Tov-21-G, with Tov112D and in the assay on astro was “inactive” throughout. For the same molecule, the activity, negative = cell killing in assay [1] (setting [4]) is 5.57%; in assay [1] (setting [5]) it was 0.144%; in assay [1] (setting [7]), -19.7%; in assay [1] (setting [6]), 1.57%.

`CO/N=C(/C(=O)N[C@@H]1C(=O)N2C(C(=O)OCOC(=O)C(C)(C)C)=C(C)CS[C@H]12)c1csc(N)n1`: the Potency result in the assay with PA-1, in the assay on SKOV3, in the assay with Tov-21-G, in the assay on Tov112D and in the assay on astro was “inactive” in each case. Besides, the activity, negative = cell killing is -3% in assay [1] (setting [4]), 4.02% in assay [1] (setting [5]), -24.5% in assay [1] (setting [7]) and 0.657% in assay [1] (setting [6]).

For `CCN1CCN(C(=O)N[C@@H](C(=O)N[C@@H]2C(=O)N3[C@@H]2SC(C)(C)[C@H]3C(=O)O)c2ccccc2)C(=O)C1=O`, the Potency result in the assay with PA-1, with SKOV3, in the assay with Tov-21-G, with Tov112D and with astro was “inactive” each time. Further, the activity, negative = cell killing in assay [1] (setting [4]) is -6.11%; in assay [1] (setting [5]) it was -1.23%; in assay [1] (setting [7]) it was -24%; in assay [1] (setting [6]), 3.83%.

Take `CC(=O)OCC[N+](C)(C)C`: the Potency result in the assay with PA-1, in the assay with SKOV3, in the assay with Tov-21-G, in the assay on Tov112D and in the assay with astro was “inactive” each time. Moreover, the activity, negative = cell killing was -0.685% in assay [1] (setting [4]), 1.13% in assay [1] (setting [5]), -13.5% in assay [1] (setting [7]) and 18% in assay [1] (setting [6]).

`CCNC(=O)NCCCOc1cccc(CN2CCCCC2)c1`: the Potency entry in the assay with PA-1, with SKOV3, with Tov-21-G, in the assay on Tov112D and with astro was “inactive” each time. For the same molecule, the activity, negative = cell killing in assay [1] (setting [4]) is -3.43%; in assay [1] (setting [5]) it was -22.4%; in assay [1] (setting [6]), -25.1%. Besides, in assay [1] (tumour line A), the Potency was 17.8 µM (active).

For the molecule `Brc1ccccc1-c1ccccc1`, the Potency entry with PA-1, in the assay with SKOV3, in the assay on Tov-21-G, in the assay with Tov112D and in the assay on astro was “inactive” in each case. Further, the activity, negative = cell killing in assay [1] (at 91.6 µM (top of the series), tumour line A) is -21.1%; in assay [1] (at 91.6 µM (top of the series), tumour line B), -9.1%; in assay [1] (at 91.6 µM (top of the series), tumour line D), -21.1%; in assay [1] (at 99.2 µM (top of the series), tumour line C), 6.63%. For the same molecule, the max response in assay [2] was 13.4%. The molecule was classed as inactive in assay [3].

Take `O=C(COCCOCCOCC(=O)Nc1c(I)cc(I)c(C(=O)O)c1I)Nc1c(I)cc(I)c(C(=O)O)c1I`: the Potency result in the assay with PA-1, in the assay on SKOV3, in the assay on Tov-21-G, in the assay on Tov112D and in the assay with astro was “inactive” in each case. The figures for the activity, negative = cell killing in assay [1] (setting [4]), in assay [1] (setting [5]) and in assay [1] (setting [6]) were -4.03%, -4.14% and 15.8%, respectively.

On to `CC(=O)N[C@@H](CCC(N)=O)C(=O)O`, for which the Potency entry in the assay on PA-1, in the assay with SKOV3, in the assay on Tov-21-G, in the assay with Tov112D and in the assay on astro was “inactive” each time. For the same molecule, the activity, negative = cell killing was -17.6% in assay [1] (setting [4]), -7.79% in assay [1] (setting [5]) and -4.41% in assay [1] (setting [6]).

With `OC(CCCN1CCCCC1)(c1ccccc1)c1ccccc1`, the Potency result in the assay with PA-1, in the assay with SKOV3, with Tov-21-G, with Tov112D and with astro was “inactive” throughout. Moreover, the activity, negative = cell killing is 9.15% in assay [1] (setting [4]), -27.2% in assay [1] (setting [5]) and -3.12% in assay [1] (setting [6]). For the same molecule, the Potency in assay [1] (tumour line A) is 11.2 µM (active).

Turning to `O=S(=O)(O)c1ccc2nc(-c3ccccc3)[nH]c2c1`, the Potency entry in the assay on PA-1, in the assay on SKOV3, in the assay on Tov-21-G, in the assay with Tov112D and with astro was “inactive” each time. The activity, negative = cell killing is -3.28% in assay [1] (setting [4]), -9.15% in assay [1] (setting [5]) and -23.9% in assay [1] (setting [6]).

On to `CCc1cc(S(=O)(=O)O)c2cc(C(C)C)cccc1-2`, for which the Potency entry in the assay with PA-1, in the assay with SKOV3, in the assay on Tov-21-G, in the assay on Tov112D and in the assay on astro was “inactive” throughout. The activity, negative = cell killing in assay [1] (setting [4]) is -10.8%; in assay [1] (setting [5]) it was -10.6%; in assay [1] (setting [6]), -1.11%.

In the case of `C[N+](C)(CCOc1ccccc1)Cc1cccs1`, the Potency result in the assay on PA-1, in the assay on SKOV3, with Tov-21-G, with Tov112D and in the assay on astro was “inactive” each time. The activity, negative = cell killing in assay [1] (setting [4]) is -1.12%; in assay [1] (setting [5]) it was -8.83%; in assay [1] (setting [6]) it was -14.1%.

For the molecule `N#C/C(=C1/SC[C@@H](c2ccc(Cl)cc2Cl)S1)n1ccnc1`, the Potency entry in the assay on PA-1, in the assay on SKOV3, in the assay with Tov-21-G, in the assay with Tov112D and with astro was “inactive” each time. Also, the activity, negative = cell killing in assay [1] (setting [4]) is -20.5% and -14.1%. The Potency in assay [1] (tumour line A) was 11.2 µM (active) and 20 µM (active); in assay [1] (tumour line D), 11.2 µM (active).

With `O=C(CCCCCCCCC#CI)Oc1ccccc1`, the Potency result with PA-1, with SKOV3, in the assay with Tov-21-G, in the assay with Tov112D and with astro was “inactive” throughout. Besides, the activity, negative = cell killing in assay [1] (setting [4]) is -16.2%; in assay [1] (setting [5]), -0.884%; in assay [1] (setting [7]), -21.9%; in assay [1] (setting [6]) it was -10.1%.

Take `CCOC(=O)c1ccc(OCCN2C[C@H](O)[C@@H](O)[C@H](O)[C@H]2CO)cc1`: the Potency entry with PA-1, with SKOV3, in the assay on Tov-21-G, in the assay on Tov112D and in the assay with astro was “inactive” throughout. Moreover, the activity, negative = cell killing was 0.0726% in assay [1] (setting [4]), -4.04% in assay [1] (setting [5]) and 1.63% in assay [1] (setting [6]).

Take `CC1CC(=O)NN=C1c1ccc(NCC(C)(C)NCC(O)COc2cc(Cl)ccc2C#N)cc1` (stereo unspecified): the Potency result in the assay with PA-1, with SKOV3, in the assay with Tov-21-G, in the assay on Tov112D and in the assay on astro was “inactive” in each case. For the same molecule, the activity, negative = cell killing was -23.3% in assay [1] (setting [4]) and -27.2% in assay [1] (setting [5]). Also, in assay [1] (tumour line A), the Potency is 1.78 µM (active).

In the case of `CN(CC1(C)CCCO1)S(=O)(=O)c1ccc(Cl)c(S(N)(=O)=O)c1` (stereo unspecified), the Potency entry with PA-1, in the assay with SKOV3, with Tov-21-G, with Tov112D and in the assay on astro was “inactive” in each case. The values for the activity, negative = cell killing in assay [1] (setting [4]), in assay [1] (setting [5]) and in assay [1] (setting [6]) were -9.01%, -23.5% and 16.1%, respectively.

Take `O=C(O)c1ccccc1S`: the Potency result in the assay with PA-1, with SKOV3, with Tov-21-G, in the assay on Tov112D and with astro was “inactive” in each case. In addition, the activity, negative = cell killing is 0.0031% in assay [1] (setting [4]), 6.57% in assay [1] (setting [5]) and 1.53% in assay [1] (setting [6]).

`C[N+]1(C)CCC(OC(=O)C(O)(c2ccccc2)C2CCCC2)C1` (stereo unspecified): the Potency entry in the assay with PA-1, in the assay on SKOV3, in the assay with Tov-21-G, with Tov112D and in the assay on astro was “inactive” throughout. In addition, the activity, negative = cell killing in assay [1] (setting [5]) was -7.1%; in assay [1] (setting [6]) it was -3.15% and -15.3%. Besides, the Potency in assay [1] (tumour line A) is 11.2 µM (active).
